Assay outcomes deposited in PubChem by Johns Hopkins Ion Channel Center.
KCNQ2 inh = inhibitors of rat KCNQ2 potassium channel | AID 2156 | B-score at 10 µM | CHO-K1 KCNQ2, FluxOR thallium flux, 20 min; hits give low values | O88943 | hit rate 1.1% among 310,000;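 active = fluorescence ratio B-score at most minus 3 library SDs, with starting brightness B-score within 2 library SDs, cut at about -5.5 in these data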
Target sequence (O88943 whole entry, looked up): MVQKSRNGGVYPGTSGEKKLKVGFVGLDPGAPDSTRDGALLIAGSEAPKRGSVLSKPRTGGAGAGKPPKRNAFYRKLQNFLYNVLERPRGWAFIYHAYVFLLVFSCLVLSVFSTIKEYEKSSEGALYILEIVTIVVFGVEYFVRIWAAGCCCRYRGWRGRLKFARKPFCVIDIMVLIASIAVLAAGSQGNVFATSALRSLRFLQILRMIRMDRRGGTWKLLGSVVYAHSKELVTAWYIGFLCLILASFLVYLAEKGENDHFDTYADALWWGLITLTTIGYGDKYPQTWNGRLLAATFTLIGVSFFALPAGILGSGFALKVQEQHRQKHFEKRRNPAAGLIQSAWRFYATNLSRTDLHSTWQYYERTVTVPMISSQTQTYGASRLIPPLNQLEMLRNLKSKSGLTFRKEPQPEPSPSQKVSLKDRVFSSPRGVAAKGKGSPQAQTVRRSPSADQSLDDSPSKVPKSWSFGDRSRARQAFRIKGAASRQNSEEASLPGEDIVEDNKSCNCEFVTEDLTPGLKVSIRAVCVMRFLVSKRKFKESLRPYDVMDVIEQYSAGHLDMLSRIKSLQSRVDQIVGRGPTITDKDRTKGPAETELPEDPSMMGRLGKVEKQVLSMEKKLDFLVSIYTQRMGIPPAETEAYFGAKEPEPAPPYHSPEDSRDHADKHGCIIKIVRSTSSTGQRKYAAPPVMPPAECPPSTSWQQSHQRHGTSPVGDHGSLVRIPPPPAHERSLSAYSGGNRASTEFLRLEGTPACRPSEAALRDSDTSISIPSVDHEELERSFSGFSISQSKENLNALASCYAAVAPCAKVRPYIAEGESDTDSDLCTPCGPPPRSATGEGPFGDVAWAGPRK
KCNQ2 enhance = potentiators of rat KCNQ2 potassium channel; B-score at 10 µM; O88943; CHO-K1 KCNQ2, FluxOR thallium flux fluorescence; hits give high values; hit rate 0.54% among 310,000;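 active = fluorescence ratio B-score at least 3 SD of library B-scores, with initial fluorescence B-score within 3 of them, cut at about 5.3 in these data; same plate scores as AID 2156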;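 also: B-score of peak minus minimum over baseline fluorescence ratio after K+ and Tl+ stimulus; positive B-score means potentiation of KCNQ2 with more thallium influx and brighter signal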
* hit, by the source's call; i = inactive; nt = no result given. Most compounds without a hit are left out; they make up all but 1.6% or so of the library.

SMILES	KCNQ2 inh	KCNQ2 enhance
FC(F)(F)c1cnc(Oc2ccc(-c3nnco3)cc2)c(Cl)c1	i	nt
NC(=S)NN=C(Cc1ccccc1)Cc1ccccc1	-5.63*	-5.63
CCOc1cc(NC(=S)NCCCN2CCOCC2)c(OCC)cc1NC(=O)C1CCCCC1	i	nt
Cc1cccc(OCc2nnc(SCC(=O)N(C(C)C)C(C)C)n2Cc2ccco2)c1C	-7.68*	-7.68
COc1ccccc1NS(=O)(=O)c1cc(C(=O)NCC(C)(C)N2CCOCC2)ccc1C	i	6.67*
CCC1COCCS(=O)(=O)N1Cc1ccc(C)cc1 (stereo not drawn)	i	1.16
CCOC(=O)C(=O)Nc1nc(-c2ccccc2)c(-c2ccccc2)o1	i	nt
CCN(CC)S(=O)(=O)c1ccc2c(c1)nc(-c1ccccn1)n2C	i	0.11
O=c1cc(/N=C/c2coc3c(ccc4ccccc43)c2=O)[nH]c(=S)[nH]1	i	1.27
O=C(Nc1cccc([N+](=O)[O-])c1)C1COc2ccccc2O1 (stereo not drawn)	i	nt
Cc1ccc(-c2c(C#N)c(N)nc3c2CCCCC3)o1	i	0.57
O=C(N/N=C/c1ccc(-c2ccc(Cl)c(C(=O)O)c2)o1)c1cc2c(ccc3ccccc32)o1	i	5.37*
CCc1ccc(/C=C2/C(=O)N(C)C(=S)N2CC(=O)OC)s1	-5.95*	-5.95
Nc1ccc2c(c1)OC1(CCCCC1)O2	i	0.38
Cc1ccc(NC(=O)/C(=C/c2cccs2)NC(=O)c2ccco2)c(C)c1	i	nt
Cc1cccc(NNC(=O)c2c(F)cccc2Cl)c1	i	1.04
O=C(c1ccc(Cl)cc1)c1oc2ccccc2c1CS(=O)c1ccccc1 (stereo not drawn)	-5.68*	-5.68
Cc1ccc(Cc2cnc(N3C(=N)SC(C)C3=O)s2)cc1 (stereo not drawn)	i	0.46
Cc1ccc(S(=O)(=O)NCc2ccccc2)cc1C(=O)N1CC(C)CC(C)C1 (stereo not drawn)	-6.01*	-6.01
Cc1ccccc1CSCc1nc(N)nc(Nc2ccccc2C)n1	i	0.58
CC1CCN(CCCNC(=O)c2ccc3c(=O)n(Cc4ccc(Cl)cc4)c(=S)[nH]c3c2)CC1	-5.88*	-5.88
CSCc1ccc(C(=O)N2CCCC(Nc3ccc4c(c3)OCCO4)C2)o1 (stereo not drawn)	i	0.77
O=C(OCCCOC(=O)c1ccccc1O)c1ccccc1O	i	0.17
Cn1c(SCC(=O)OCc2ccccc2)nnc1-c1ccco1	i	nt
Cc1cc(SCC(=O)c2cccs2)nc2ccccc12	i	1.2
SMILES	KCNQ2 inh	KCNQ2 enhance
COc1ccc(/C=C2\C(=O)NCC(=O)N2Cc2ccccc2)cc1	i	nt
COc1cccc(CNC(=O)CN2C(=O)CSc3ccc(S(=O)(=O)N4CCCC4)cc32)c1	i	nt
CCN(CC(=O)Nc1ccc2c(c1)OCCO2)S(=O)(=O)c1ccc(F)cc1	i	nt
O=C(O)C1Cc2ccccc2CN1C(=O)CSc1nnc2ccccn12 (stereo not drawn)	i	nt
CC(=O)c1ccc(NC(=O)CSc2nc(C3CC3)nc3ccccc23)cc1	i	1.11
Cc1c2cnn(CC(=O)NCCCN3CC(C)CC(C)C3)c(=O)c2c(C)n1Cc1ccccc1Cl (stereo not drawn)	i	1.72
Oc1ccccc1CN(Cc1ccco1)CC(O)COCc1ccc(Cl)cc1 (stereo not drawn)	-6.07*	-6.07
CC(C)[C@H](NC(=O)NC1CCCc2ccccc21)C(=O)O (stereo partly drawn)	i	nt
CC(C)(C)NC(=O)C(OC(=O)c1cccs1)c1ccc(C#N)cc1 (stereo not drawn)	i	nt
C=CCN1C(=O)C(CC(=O)Nc2ccc(OCCC)cc2)N(CCCN2CCN(Cc3ccccc3)CC2)C1=S (stereo not drawn)	-6.77*	-6.77
COc1cccc(CNC(=O)CSc2nc3ccc(C)cc3[nH]2)c1	i	0.55
O=c1c2ccccc2nc(-c2ccccc2)n1/N=C/c1ccc([N+](=O)[O-])cc1	-7.61*	-7.61
C[C@H](NC(=O)c1ccccc1)C(=O)N1CCN(c2ccccc2)CC1	i	nt
O=C(Nc1cc(S(=O)(=O)N2CCOCC2)ccc1N1CCCC1)c1ccc2c(c1)S(=O)(=O)c1ccccc1C2=O	-5.86*	-5.86
CN(C)CCN1C(=O)c2oc3ccc(Cl)cc3c(=O)c2C1c1cccc(Br)c1 (stereo not drawn)	-6.28*	-6.28
CC1CC(C)CN(C(=O)C(Cc2ccccc2)n2cccc2)C1 (stereo not drawn)	-6.45*	-6.45
CCN(CC(=O)Nc1c(F)cccc1F)C(=O)c1ccc2ncsc2c1	i	1.03
CCOc1cc(N2CCOCC2)c(OCC)cc1NC(=O)COC(=O)c1ccccc1C	i	0.04
CN1C(C(=O)Nc2ccc(OC(F)(F)F)cc2)=CC(c2ccc3c(c2)OCO3)=NS1(=O)=O	i	nt
Cn1cc(NC(=O)Nc2ccc(C(F)(F)F)cc2)c(C(F)(F)F)n1	i	0.7
CSCCC(NS(=O)(=O)c1cccs1)C(=O)NCc1ccc(C)cc1 (stereo not drawn)	i	9.63*
Cc1ccc(Nc2nc(-c3ccccc3)cs2)nc1	i	0.26
COc1cc(NC(=O)C(Cc2ccccc2)n2cccc2)cc(OC)c1 (stereo not drawn)	i	nt
COC(=O)c1cccc(NC(=O)c2cc3sccc3n2C)c1	i	nt
COc1cccc(CNC(=O)C(=O)N2CCC3(CC2)OCCN3S(=O)(=O)c2ccc(C)cc2)c1	i	0.08
SMILES	KCNQ2 inh	KCNQ2 enhance
CC[C@@H]1CC=C[C@H]2[C@H]1C(=O)N(Cc1ccccc1)[C@H]2c1ccoc1	-6.18*	-6.18
CN(CCOC(=O)CN1C(=O)c2ccccc2C1=O)C1=NS(=O)(=O)c2ccccc21	i	0.4
COc1ccccc1OCc1nc2ccccc2[nH]1	i	nt
CC(C)SCCCCOc1ccc2ccccc2c1	-6.89*	-6.89
O=C(NCC1CCCO1)c1ccc([N+](=O)[O-])s1 (stereo not drawn)	i	0.67
O=C1CC(=C(c2ccccc2)c2ccccc2)C(=O)N1CCN1CCN(c2cccc(Cl)c2)CC1	-5.63*	-5.63
CC1CCCCN1C(=O)CN1C(=O)CSc2ccc(S(=O)(=O)N3CCOCC3)cc21 (stereo not drawn)	i	nt
O=C(Cn1cc(F)c(=O)[nH]c1=O)NCCO	i	nt
Cc1[nH]n(-c2ccc([N+](=O)[O-])cc2)c(=O)c1C=NCCN1CCN(C(=O)c2ccccc2)CC1	i	nt
O=C(Nc1ccccc1N1CCCC1)c1cc(S(=O)(=O)N2CCOCC2)ccc1Cl	-5.9*	-5.9
O=C(Nc1cc(Cl)cc(Cl)c1)C(c1ccccc1)N1CCCCC1 (stereo not drawn)	-6.41*	-6.41
C/C=C/c1ccc(OCCNCc2ccccc2)c(OC)c1	i	nt
Cc1c(CCOC(=O)C23CC4CC(CC(C)(C4)C2)C3)sc[n+]1CC(=O)c1ccccc1	-6.51*	-6.51
Cc1ccsc1C(=O)N1CCCC(N2CCN(c3cccc(Cl)c3)CC2)C1 (stereo not drawn)	-7.12*	-7.12
COc1ccc(CN2CCC(=O)N([C@H](CO)c3ccccc3)CC2)cc1	i	nt
COc1ccc(-c2nn(-c3ccccc3)cc2C(=O)NC(=S)Nc2cc(Cl)ccc2Cl)cc1	-7.68*	-7.68
CCOc1cc(S(=O)(=O)n2cc(-c3ccc(F)cc3)c(N)n2)cc(OCC)c1OCC	i	nt
Cc1ccc(NC(=O)c2sccc2SCc2cccc(C(F)(F)F)c2)cc1	-6.81*	-6.81
CC(=O)C1=C(C)Nc2ncnn2C1c1cccc(Br)c1 (stereo not drawn)	i	0.01
O=C(O)CN1C(=O)C(=O)N(Cc2ccccc2F)C1=O	i	0.01
